tim23-1 inh: tim23-1 yeast growth inhibition. S. cerevisiae tim23-1 growth, BacTiter-Glo luminescence, 24 h. inhibition, % at 20 µM. hit rate 1.3% among 330,000. AID 463212;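 active = growth inhibition of the mutant yeast at or above 50%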;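 also: temperature-sensitive mutant grown at 25 °C; plate controls were DMSO-treated mutant yeast for no effect and medium wells lacking yeast for full effect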
MPTP inh: blocks calcium-induced mitochondrial swelling; isolated mouse mitochondria, Ca2+ swelling absorbance, 30 min; hit rate 1.4% among 360,000; inhibition, % at 10 µM;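 active = inhibition of 50% or more, scaled per plate between neutral and stimulator controls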;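 also: 0% = DMSO wells given calcium and 100% = 1 mM EGTA wells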
TIM10 inh: growth inhibitors of TIM10 yeast strain; AID 463195; hit rate 1.4% among 330,000; inhibition, % at 10 µM; S. cerevisiae TIM10 strain growth, BacTiter-Glo luminescence, 24 h;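 active = inhibition of 40% or more at the single tested concentration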;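 also: wild-type TIM10 isogenic control strain grown at permissive 25 °C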
tim10-1 inh: growth inhibitors of tim10-1 mutant yeast | hit rate 2.2% among 330,000 | S. cerevisiae tim10-1 ts strain growth, BacTiter-Glo, 24 h | inhibition, % at 20 µM;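 active = inhibition of at least 40%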;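 also: mutant grown at 25 °C; 0% = DMSO wells with yeast and 100% = wells holding no yeast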
Mdm2 MdmX PPI: human Mdm2/MdmX binding inhibition; AID 485346; hit rate 3% among 330,000; SaOS-2 split-luciferase Mdm2/MdmX complementation, luminescence; inhibition, % at 8 µM;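 active = inhibition of at least 50% at 8 µM in the primary screen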
Target sequence (O15151 whole entry, looked up): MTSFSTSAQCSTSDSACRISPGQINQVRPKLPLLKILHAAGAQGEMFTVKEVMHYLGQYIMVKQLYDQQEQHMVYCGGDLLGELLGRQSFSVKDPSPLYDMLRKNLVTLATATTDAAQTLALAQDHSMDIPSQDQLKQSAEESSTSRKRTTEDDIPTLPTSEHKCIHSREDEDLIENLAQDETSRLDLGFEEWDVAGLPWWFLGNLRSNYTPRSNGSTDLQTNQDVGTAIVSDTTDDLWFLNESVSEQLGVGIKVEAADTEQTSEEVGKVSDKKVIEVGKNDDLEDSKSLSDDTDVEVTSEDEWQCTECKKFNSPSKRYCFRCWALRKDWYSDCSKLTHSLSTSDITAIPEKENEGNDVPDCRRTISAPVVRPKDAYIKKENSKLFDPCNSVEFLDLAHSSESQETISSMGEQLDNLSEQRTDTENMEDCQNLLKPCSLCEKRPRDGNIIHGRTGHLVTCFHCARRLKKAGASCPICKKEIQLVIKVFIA
Target sequence (Q00987 whole entry, looked up): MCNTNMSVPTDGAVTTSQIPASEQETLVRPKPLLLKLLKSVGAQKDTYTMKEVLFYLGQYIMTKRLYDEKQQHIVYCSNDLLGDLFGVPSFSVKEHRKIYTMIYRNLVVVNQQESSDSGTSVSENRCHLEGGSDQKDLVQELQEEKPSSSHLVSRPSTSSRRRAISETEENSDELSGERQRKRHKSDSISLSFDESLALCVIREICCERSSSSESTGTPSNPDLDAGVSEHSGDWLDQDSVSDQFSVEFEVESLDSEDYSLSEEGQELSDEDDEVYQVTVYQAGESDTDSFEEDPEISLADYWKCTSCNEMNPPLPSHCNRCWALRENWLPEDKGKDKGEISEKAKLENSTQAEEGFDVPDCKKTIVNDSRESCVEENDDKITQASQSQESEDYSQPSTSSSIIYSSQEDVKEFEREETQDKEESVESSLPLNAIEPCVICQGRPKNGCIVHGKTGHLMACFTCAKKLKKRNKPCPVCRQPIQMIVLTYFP
tim10-1 confirm: tim10-1 yeast growth inhibition, confirmed | S. cerevisiae tim10-1 ts strain growth, BacTiter-Glo, 24 h | shares compounds with tim10-1 inh | hit rate 56% among 7,400 | AID 463213 | inhibition, % at 20 µM;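 active = inhibition of yeast growth at or above a set limit in either of two repeat tests at 20 µM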;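 also: tim10-1 mutant grown at permissive 25 °C to find synthetic lethal compounds; 0% = DMSO yeast wells and 100% = medium wells without yeast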
tim10 confirm: confirmation of TIM10 yeast growth inhibitors; shares compounds with TIM10 inh; S. cerevisiae tim10 strain growth, BacTiter-Glo luminescence, 24 h; inhibition, % at 10 µM; hit rate 63% among 4,600;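 active = inhibition of yeast growth at or above a set limit in either of two replicates at 10 µM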;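 also: this counterscreen used the strain with wild-type TIM10; 0% = yeast with DMSO and 100% = medium wells lacking yeast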
Numbers without * were called inactive; · = no result given. Sampled rows, rich in hits. Any-hit rate of the full collection: about 6.3%.

SMILES	tim23-1 inh	MPTP inh	TIM10 inh	tim10-1 inh	Mdm2 MdmX PPI	tim10-1 confirm	tim10 confirm
CC1(C(=O)Nc2cnc3ccccc3c2)CCN1Cc1ccc(OC(F)(F)F)cc1 (stereo unspecified)	·	7.0	·	·	·	·	·
CCCCCC(=O)NC(=S)Nc1cccc(C(C)=O)c1	42.4	2.5	42.9*	40.0	12.8	29.4	25.2
COc1ccc2cc3cc(C(=O)N4CCN(c5ccccc5)CC4)oc3nc2c1	1.8	0.5	-14.3	2.8	21.3	·	·
CCCOC(=O)/C(=C\c1ccc([N+](=O)[O-])o1)NC(=O)c1ccccc1	42.3	-1.8	53.6*	56.3*	0.6	46.9*	-8.3
C/C(=N\NC(=S)NCc1ccccc1)c1cccc(Br)c1	30.0	0.9	44.8*	42.4*	-31.3	26.9	24.2
CC(C)(C)NC(=O)c1ccc2c(c1)C1C3CCC(C3)C1C(c1ccccc1)N2 (stereo unspecified)	44.4	2.9	41.5*	44.1*	6.5	33.5*	-9.2
Cc1nc2ccccn2c1C(=O)/C=C/c1ccc(F)cc1	36.5	-0.2	40.1*	49.5*	38.4	36.7*	43.0*
Cc1ccsc1C1Nc2ccccc2-c2nc3ccccc3n21 (stereo unspecified)	49.8	0.2	54.3*	51.3*	32.7	39.0*	-16.3
COc1ccccc1NC(=O)N1CCN(c2ccnc3cc(Cl)ccc23)CC1	23.9	12.0	9.5	30.7	22.1	·	·
CCCCCC(=O)NC(=S)Nc1ccccc1C(=O)OC	44.6	-0.3	43.1*	40.0*	-0.4	23.5	34.1*
Cc1ccc(/C(N)=N/OC(=O)Cc2cccs2)cc1	18.8	2.8	22.8	16.4	-89.8	·	·
O=C(Nc1ccc(C(=O)N2CCN(c3ccc(Cl)cc3)CC2)cc1)C1=CSCCO1	31.5	1.3	47.5*	47.5*	-8.9	48.5*	45.4*
CC1CN(c2nc3c(c(=O)n(Cc4ccc(Cl)c(Cl)c4)c(=O)n3C)n2C)CC(C)O1 (stereo unspecified)	38.6	0.9	45.2*	48.8*	34.2	43.5*	33.4*
Nn1c(Nc2ccccc2)nc2sc3c(c2c1=O)CCCC3	22.7	0.0	51.1*	45.2*	-5.8	24.1	25.0
CCOC(=O)Cc1nnc2c(Nc3ccc(C)cc3)nc3nonc3n12	-0.8	11.8	-9.6	13.4	-5.2	·	·
CC(/C=N/n1c(C2CCCCC2)n[nH]c1=S)=C\c1ccccc1	37.9	13.2	48.5*	48.2*	9.1	19.4	30.8*
N/C(=N\OC(=O)c1ccc(Br)o1)c1cccnc1	24.6	0.2	0.0	25.8	-59.5	·	·
CCNC(=O)N(C)c1c(CC)nc2ccc(C(=O)N3CCN(S(=O)(=O)CC)CC3)cn12	·	-0.4	·	·	·	·	·
CC1=CNC(=O)CC(C)(C)C1	·	0.7	·	·	·	·	·
CCc1nc2c(OCc3cccc(OC)c3)cccn2c1N(C)C(=O)c1ccc(OC)cc1	·	-1.1	·	·	·	·	·
O=C(NC1CCCC1)C(c1ccccc1)n1c(-c2cccc3ccccc23)nc2ccccc21 (stereo unspecified)	·	1.6	·	·	·	·	·
O=C(/C=C/c1ccccc1[N+](=O)[O-])c1ccc(F)cc1	44.6	-1.2	42.6*	47.2*	17.9	43.9*	26.3
Cn1cccc1/C=C1\CC(C(C)(C)C)C/C(=C\c2cccn2C)C1=O (stereo unspecified)	39.9	2.9	40.7*	45.4*	16.7	42.8*	41.6*
CCC(=O)Nc1ccc(N2CCCCC2)c(C(=O)Nc2ccccc2C)c1	36.1	-0.9	40.4*	41.4*	19.0	22.4	38.5*
COCOCCn1cc(CN2CCS(=O)(=O)N(Cc3ccc(-c4ccc(F)cc4)cc3)C(CC(C)C)C2=O)nn1 (stereo unspecified)	·	-0.3	·	·	·	·	·
SMILES	tim23-1 inh	MPTP inh	TIM10 inh	tim10-1 inh	Mdm2 MdmX PPI	tim10-1 confirm	tim10 confirm
CN(C)S(=O)(=O)c1cccc(C(=O)Nc2cc(Cl)cc(Cl)c2)c1	33.6	3.6	41.5*	50.7*	-2.7	27.5	-27.0
C=CCc1c(C)c(C#N)c2nc3ccccc3n2c1NCCN(C)C	43.0	-2.8	80.1*	49.2*	14.5	60.0*	84.8*
CC(Oc1ccccc1F)C(=O)NNC(=O)Cc1ccc(S(=O)(=O)N2CCOCC2)s1 (stereo unspecified)	·	0.0	·	·	·	·	·
O=C(NC1CCCCC1)C(c1ccnc2ccccc12)N1CCc2ccccc2C1 (stereo unspecified)	·	-0.4	·	·	·	·	·
O=C(Nc1cccc(S(=O)(=O)N2CCCCC2)c1)c1ccc2ccccc2n1	25.1	2.0	40.6*	44.3*	13.5	21.2	5.2
CC(OC(=O)[C@H](C)N=C1NS(=O)(=O)c2ccccc21)C(=O)Nc1ccc(F)c(F)c1F (stereo partly specified)	·	-0.4	·	·	·	·	·
Cc1ccc(S(=O)(=O)Nc2cccc3ncccc23)cc1	-2.1	0.1	-15.4	-8.3	1.6	·	·
CC(C)C(=O)Nc1cccc(COc2ccccc2CN(Cc2ccccc2)C(=O)OC(C)(C)C)c1	·	0.1	·	·	·	·	·
Cc1ccc(-c2nc3ncccn3c2N)cc1	·	0.6	·	·	·	·	·
Cc1cc2cccc(C)c2nc1SCC(=O)NNC(=O)c1ccco1	8.8	-2.4	12.3	13.0	-12.7	·	·
CC1Cc2ccccc2N1C(=S)NC(=O)c1ccc(Cl)cc1Cl (stereo unspecified)	44.9	4.9	49.9*	44.0*	39.6	45.5*	-7.3
O=C(Nc1ccc(Cl)cc1)N(Cc1cccs1)Cc1cccs1	46.8	1.4	57.2*	47.2*	-0.6	41.0*	-16.8
O=C(CC[C@H]1O[C@@H](n2ccc(=O)[nH]c2=O)[C@H](O)[C@@H]1O)NCCN1CCOCC1	·	-1.6	·	·	·	·	·
CN(C)c1ccc(C2Nc3cccc4cccc(c34)N2)cc1	40.4	-0.2	66.1*	57.2*	-80.2	57.8*	67.2*
NNc1nc2sc3c(c2c(=O)n1-c1ccccc1)CCCC3	-12.8	-1.4	56.9*	49.0*	1.1	39.1*	67.0*
COc1cccc(C(c2cccc(OC)c2)c2ccccc2C(=O)O)c1	·	0.9	·	·	·	·	·
Cc1cc(NC(=O)C2CC2)ncc1NC(=O)C12CC3CC(CC(C3)C1)C2	48.4	0.9	47.6*	53.8*	-4.9	39.6*	-21.4
Cc1nc(C)c(-c2csc(Nc3cccc(O)c3)n2)s1	24.0	2.6	48.1*	44.4*	-62.7	24.6	31.1*
C/C(=N\NC(=O)C1CC1)c1ccc(Cl)c(Cl)c1	-5.7	-2.3	-4.4	6.2	-19.2	·	·
Cc1cccc(Cc2c(C)nc3c(C(=O)NCc4ccco4)cnn3c2C)c1	44.5	2.1	47.6*	41.0*	20.3	42.1*	39.8*
C[C@H](CO)N1C[C@H](C)[C@H](CN(C)Cc2cncnc2)Oc2ncc(C#CC3(O)CCCC3)cc2C1=O	·	0.4	·	·	·	·	·
O=C(N/N=C/c1ccc([N+](=O)[O-])o1)c1cc2ccccc2o1	39.7	4.1	45.1*	58.8*	15.0	56.1*	79.0*
